# Reference: the supplement of paper PMC8728848
# Many of the other results were omitted from the sample, so the strongest signals are more common in it than they were.
# B1: MRCL (Homo sapiens), NP_872425.1 (protein)
# chain: ATKVHFPFHTCDLRIDGDCFMVSSEADTYYRARMKCQRKGGVLAQIKSQKVQDILAFYLGRLETTNEVTDSDFETRNFWIGLTYKTAKDSFRWATGEHQAFTSFAFGQPDNHGLVWLSAAMGFGNCVELQASAAFNWNNQRCKTRNRYICQFAQEHISRWGPGS
# Experiments:
# Assay in all cases: glycan array binding signal (z-score within array); higher = stronger binding
# Conditions in all cases: glycan notation: IUPAC condensed, linker removed
# [1] = molecular target: Fuc(a1-2)Gal(b1-3)GlcNAc(b1-2)Man(a1-3)[Fuc(a1-2)Gal(b1-3)GlcNAc(b1-2)Man(a1-6)]Man(b1-4)GlcNAc(b1-4)GlcNAc
# Procedure, shortened: (§1)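 Columns mapping to the same glycan were averaged after glycan names were converted to IUPAC-condensed notation. The data come from 3228 arrays in the Consortium for Functional Glycomics database, limited to those with an available protein sequence. Binding is reported as a within-array Z-score averaged across arrays of one protein sequence and across linkers.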
# [2] = molecular target: Fuc(a1-2)Gal(b1-3)[Fuc(a1-4)]GlcNAc(b1-2)Man(a1-3)[Fuc(a1-2)Gal(b1-3)[Fuc(a1-4)]GlcNAc(b1-2)Man(a1-6)]Man(b1-4)GlcNAc(b1-4)GlcNAc
# Procedure, shortened: as §1
# [3] = molecular target: Fuc(a1-2)[Gal(a1-3)]Gal(b1-4)Glc
# Procedure, shortened: as §1
# [4] = molecular target: Fuc(a1-2)[Gal(a1-4)]Gal(b1-4)GlcNAc
# Procedure, shortened: as §1
# [5] = molecular target: Fuc(a1-2)[GalNAc(a1-4)]Gal(b1-4)GlcNAc
# Procedure, shortened: as §1
# [6] = molecular target: Fuc(a1-3)[Gal(b1-4)]GlcNAc(b1-4)Gal(b1-4)[Fuc(a1-3)]GlcNAc
# Procedure, shortened: as §1
# [7] = molecular target: Gal(a1-3)[Gal(a1-4)]Gal(b1-4)GlcNAc
# Procedure, shortened: as §1
# Gal(b1-2)Gal = molecular target: Gal(b1-2)Gal
# Procedure, shortened: as §1
# [8] = molecular target: Gal(b1-4)GlcNAc(b1-2)Man(a1-3)[Gal(b1-4)GlcNAc(b1-2)Man(a1-6)]Man(b1-4)GlcNAc(b1-4)GlcNAc
# Procedure, shortened: as §1
# [9] = molecular target: Gal(b1-4)GlcNAc(b1-3)Gal(b1-4)GlcNAc(b1-3)Gal(b1-4)GlcNAc
# Procedure, shortened: as §1
# [10] = molecular target: Gal(b1-4)GlcNAc(b1-3)[GlcNAc(b1-6)]Gal(b1-4)GlcNAc
# Procedure, shortened: as §1
# [11] = molecular target: Gal3S(b1-3)[Fuc(a1-4)]GlcNAc
# Procedure, shortened: as §1
# Gal3S6S(b1-4)GlcNAc6S = molecular target: Gal3S6S(b1-4)GlcNAc6S
# Procedure, shortened: as §1
# GalNAc(a1-3)GalNAc = molecular target: GalNAc(a1-3)GalNAc
# Procedure, shortened: as §1
# GalNAc(b1-3)GalNAc = molecular target: GalNAc(b1-3)GalNAc
# Procedure, shortened: as §1
# Glc(a1-6)Glc(a1-6)Glc = molecular target: Glc(a1-6)Glc(a1-6)Glc
# Procedure, shortened: as §1
# Glc(b1-6)Glc = molecular target: Glc(b1-6)Glc
# Procedure, shortened: as §1
# GlcA(b1-6)Gal = molecular target: GlcA(b1-6)Gal
# Procedure, shortened: as §1
# [12] = molecular target: GlcNAc(a1-4)Gal(b1-4)GlcNAc(b1-3)Gal(b1-4)GlcNAc(b1-3)Gal(b1-4)GlcNAc
# Procedure, shortened: as §1
# [13] = molecular target: GlcNAc(a1-4)Gal(b1-4)GlcNAc(b1-3)Gal(b1-4)[Fuc(a1-3)]GlcNAc(b1-3)Gal(b1-4)[Fuc(a1-3)]GlcNAc
# Procedure, shortened: as §1
# [14] = molecular target: GlcNAc(a1-6)Gal(b1-4)GlcNAc
# Procedure, shortened: as §1
# [15] = molecular target: GlcNAc(b1-4)[GlcNAc(b1-6)]GalNAc
# Procedure, shortened: as §1
# Man(a1-6)Man = molecular target: Man(a1-6)Man
# Procedure, shortened: as §1
# [16] = molecular target: Neu5Ac(a2-3)Gal(b1-3)GlcNAc(b1-3)Gal(b1-3)GlcNAc
# Procedure, shortened: as §1
# [17] = molecular target: Neu5Ac(a2-3)Gal(b1-3)GlcNAc6S
# Procedure, shortened: as §1
# [18] = molecular target: Neu5Ac(a2-3)Gal(b1-4)[Fuc(a1-3)]GlcNAc(b1-3)Gal(b1-4)GlcNAc
# Procedure, shortened: as §1
# [19] = molecular target: Neu5Ac(a2-3)Gal(b1-4)[Fuc(a1-3)]GlcNAc(b1-6)[Gal(b1-3)]GalNAc
# Procedure, shortened: as §1
# [20] = molecular target: Neu5Ac(a2-3)Gal6S(b1-4)[Fuc(a1-3)]GlcNAc
# Procedure, shortened: as §1
# Neu5Ac(a2-3)GalNAc = molecular target: Neu5Ac(a2-3)GalNAc
# Procedure, shortened: as §1
# [21] = molecular target: Neu5Ac(a2-6)Gal(b1-4)GlcNAc(b1-3)Gal(b1-4)GlcNAc(b1-3)Gal(b1-4)GlcNAc
# Procedure, shortened: as §1
# Neu5Ac(a2-8)Neu5Ac = molecular target: Neu5Ac(a2-8)Neu5Ac
# Procedure, shortened: as §1
# Neu5Ac(b2-6)GalNAc = molecular target: Neu5Ac(b2-6)GalNAc
# Procedure, shortened: as §1
binder,measurement,setting,value
B1,glycan array binding signal (z-score),[1],3.42
same,glycan array binding signal (z-score),[2],0.034
same,glycan array binding signal (z-score),[3],2.33
same,glycan array binding signal (z-score),[4],-0.456
same,glycan array binding signal (z-score),[5],3.1
same,glycan array binding signal (z-score),[6],-0.365
same,glycan array binding signal (z-score),[7],0.889
same,glycan array binding signal (z-score),Gal(b1-2)Gal,-0.726
same,glycan array binding signal (z-score),[8],-0.358
same,glycan array binding signal (z-score),[9],4.88
same,glycan array binding signal (z-score),[10],4.12
same,glycan array binding signal (z-score),[11],-0.239
same,glycan array binding signal (z-score),Gal3S6S(b1-4)GlcNAc6S,0.67
same,glycan array binding signal (z-score),GalNAc(a1-3)GalNAc,-0.581
same,glycan array binding signal (z-score),GalNAc(b1-3)GalNAc,-0.074
same,glycan array binding signal (z-score),Glc(a1-6)Glc(a1-6)Glc,-0.679
same,glycan array binding signal (z-score),Glc(b1-6)Glc,-0.712
same,glycan array binding signal (z-score),GlcA(b1-6)Gal,0.237
same,glycan array binding signal (z-score),[12],1.88
same,glycan array binding signal (z-score),[13],1.11
same,glycan array binding signal (z-score),[14],5.62
same,glycan array binding signal (z-score),[15],-0.523
same,glycan array binding signal (z-score),Man(a1-6)Man,0.948
same,glycan array binding signal (z-score),[16],-0.295
same,glycan array binding signal (z-score),[17],-0.562
same,glycan array binding signal (z-score),[18],-0.637
same,glycan array binding signal (z-score),[19],-0.645
same,glycan array binding signal (z-score),[20],-0.64
same,glycan array binding signal (z-score),Neu5Ac(a2-3)GalNAc,-0.424
same,glycan array binding signal (z-score),[21],-0.367
same,glycan array binding signal (z-score),Neu5Ac(a2-8)Neu5Ac,-0.294
same,glycan array binding signal (z-score),Neu5Ac(b2-6)GalNAc,5.61
